Laboratory results: PubChem BioAssay (NCATS)
Records with an inconclusive call do not appear. Activity calls are given as the source filed them. Unless noted, calls come from the whole dose curve; as a rule, active = well fitted curve in either direction with a large enough effect (not every such curve was filed as active); inconclusive = small, poorly fitted or top-dose-only effect, or another doubt; inactive = flat fitted curve, though single readings scatter.

Assays:
[1] = target: Lysosomal acid glucosylceramidase (Homo sapiens) (UniProt P04062); assay: Glucocerebrosidase-p2 (AID 348; in the data active = potency below about 10 µM; note: potency is the fitted concentration of half-maximal effect); conditions: purified GBA, blue fluorogenic substrate, 40 min
How it was run: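 Compounds titrated from 0.6 nM upwards against 0.2 nM enzyme in pH 5.9 citric acid/KH2PO4, taurocholate, tween-20; blue fluorogenic substrate 80 uM, 40 min room temperature, stopped and read Ex 365/Em 440 for AC50.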

[2] = AP1 Signaling Pathway (AID 357); conditions: ME-180 AP-1-bla reporter, EGF-induced, beta-lactamase ratio, 5 h; at 7.69 µM (top of the series) unless noted;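 note: ME-180 reporter cells stimulated with EGF at its EC50 level; % is set by controls: 0 for no effect and ±100 for the full control effect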
How it was run: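 A ratiometric CCF4 readout (405 nm excitation; 460 and 530 nm emission) quantified AP-1-driven beta-lactamase in ME-180 cells after 5 h with compound and EC50 EGF; AC50 values were derived for activators and inhibitors.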

[3] = NFAT Signaling Pathway (AID 444); conditions: Jurkat NFAT-bla M1, carbachol, beta-lactamase ratio, 5 h; at 7.69 µM (top of the series) unless noted;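 note: carbachol stimulus at about its EC50 of 1 µM final; % is set by controls: 0 for no effect and ±100 for the full control effect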
How it was run: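 Jurkat cells carrying an NFAT-driven β-lactamase reporter and co-transfected muscarinic M1 receptor were treated with compound plus carbachol (1 uM final, an EC50 level) for 5 h at 37 °C. CCF4 loading followed for 1 h at RT; 460/530 nm ratio gave %activity.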

[4] = Stat Signaling Pathway (AID 446); conditions: ME-180 SIE beta-lactamase reporter, IL-6 stimulated, 5 h; at 7.69 µM (top of the series) unless noted;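 note: ME-180 cervical cancer cells given 40 pM IL-6 alongside compound; SIE-controlled beta-lactamase reporter measured as 460/530 nm FRET emission ratio; % is set by controls: 0 for no effect and ±100 for the full control effect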
How it was run: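 Screening format detects activators and inhibitors alike: ME-180 SIE-bla cells stimulated at 40 pM IL-6 for 5 hrs with compound, then dual-emission beta-lactamase read at 405 nm excitation.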

[5] = target: Glucocorticoid receptor (Homo sapiens) (UniProt P04150); assay: GR-EFC Redistribution (AID 451; calls by dose curve; note: potency is the fitted concentration of half-maximal effect); conditions: CHO-K1 GR-EFC translocation, beta-gal luminescence, 2 h
How it was run: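 CHO-K1 cells stably expressing nuclear-localized β-gal enzyme acceptor and GR fused C-terminally to the enzyme donor fragment; ligand-driven nuclear translocation restores β-gal by complementation. Compounds titrated up to 46 uM final, 2 h at 37 °C; luminescence read.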

[6] = target: Mitogen-activated protein kinase 10 (Mus musculus) (UniProt Q61831); assay: JNK3 AlphaScreen Assay (AID 530); conditions: JNK3 lysate, c-Jun phosphorylation; series mostly up to 57.1 µM;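 note: kinase came from lysate of stimulated human HepG2 cells; signal reports phosphorylation of biotinylated GST-cJun 1-79 at Ser73 with 10 µM ATP; % is set by controls: 0 for no effect and ±100 for the full control effect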
How it was run: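 Inhibitors reduce antibody binding to phosphorylated biotin-cJun, lowering AlphaScreen luminescence. Lysates from HepG2 cells pre-activated by IL-1beta plus TNF-alpha supplied JNK3; compounds were titrated.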

[7] = target: 3',5'-cyclic-AMP phosphodiesterase 4B (Homo sapiens) (UniProt Q07343); assay: qHTS Assay for Inhibitors of PDE-IV (AID 607; active = well fitted activation curve with a large enough effect in the main read-out, with a control signal flat, not every such curve was filed as active; note: % of control where 0% means no effect); conditions: HEK293 ACTOne CNG channel cells, membrane potential fluorescence; series mostly up to 22.9 µM
How it was run: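 The readout is membrane depolarisation from a cAMP-sensing CNG channel, detected with a potential dye at ex 535/em 590. Cells were HEK293-derived (endogenous PDE-IV) at 1000 cells/well, titrated up to 22.9 uM final.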

[8] = qHTS Assay for Lipid Storage Modulators (AID 1519; calls by dose curve); conditions: Drosophila S3 cells, BODIPY lipid droplet/cell ratio, laser cytometry, cells loaded with oleic acid; for activity change, negative = inhibition: at 57.5 µM (top of the series)
How it was run: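 Cells seeded at 5,000 per well were treated with compounds over a concentration series and loaded with oleic acid (400 uM, as added). Lipid droplet fluorescence (488 nm excitation, 500-530 nm channel) was read by laser-scanning cytometry and normalized to 20 uM Triacsin C.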

[9] = Primary qHTS for small molecule stabilizers of the endoplasmic reticulum resident proteome: Secreted ER Calcium Modulated Protein (SERCaMP) assay (AID 1508630; active = well fitted curve in the direction sought with a large enough effect; an effect the other way counts as inactive or inconclusive; note: % is set by controls: 0 for no effect and ±100 for the full control effect); conditions: SH-SY5Y GLuc-SERCaMP (Gaussia luciferase released on ER calcium loss) secretion, thapsigargin, luminescence; series mostly up to 38.4 µM
How it was run: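 GLuc-SERCaMP-expressing SH-SY5Y cells, pretreated 16 h with compound, are challenged with thapsigargin to empty ER calcium stores; after 4 h, coelenterazine is added directly to the medium and luminescence is imaged.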

[10] = target: Cytochrome P450 3A4 (Homo sapiens) (UniProt P08684); assay: qHTS Assay for Inhibitors and Substrates of Cytochrome P450 3A4 (AID 884; active = well fitted curve in the direction sought with a large enough effect; an effect the other way counts as inactive or inconclusive; note: % is set by controls: 0 for no effect and ±100 for the full control effect; nearly all actives have a fitted effect of over 50% in size); conditions: recombinant CYP3A4, Luciferin-PPXE luminescence; series mostly up to 57.1 µM
How it was run: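 20 nM human CYP3A4 with 25 uM Luciferin-PPXE (at KM) in 200 mM KPO4, preincubated 10 min with compound; NADPH regeneration started a 60 min RT reaction. Luciferin detected by luminescence, normalized to 57 uM ketoconazole as full inhibition.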

[11] = target: Cytochrome P450 3A4 (Homo sapiens) (UniProt P08684); assay: qHTS Assay for Activators of Cytochrome P450 3A4 (AID 885; active = well fitted curve in the direction sought with a large enough effect; an effect the other way counts as inactive or inconclusive; note: nearly all actives have a fitted effect of over 65% in size; note: potency is the fitted concentration of half-maximal effect); conditions: recombinant CYP3A4, Luciferin-PPXE luminescence, 60 min; series mostly up to 57.1 µM
How it was run: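 Steps: enzyme/substrate mix dispensed; compound added, 10 min RT; NADPH regeneration solution added, 60 min RT; luciferin detection buffer stops reaction; 20 min later luminescence measured.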

[12] = target: Glucocorticoid receptor (Homo sapiens) (UniProt P04150); assay: GR-GFP Redistribution (AID 450;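 active = compounds whose dose series gives a full or clear partial fitted curve of increased nuclear translocation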; note: potency is the fitted concentration of half-maximal effect); conditions: U2OS GR-GFP nuclear translocation, laser cytometry, 2 h
[13] = Confirmation and Secondary Assay for Modulators of Hemoglobin Beta Chain Splicing at IVS2 654 locus (AID 910; active = well fitted curve in the direction sought with a large enough effect; an effect the other way counts as inactive or inconclusive;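 note: per-well total GFP intensity by laser scanning cytometry after 2-day treatment; % of control where 0% means no effect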); conditions: HeLa EGFP-654 splicing reporter, GFP fluorescence, 48 h; series mostly up to 38.3 µM
How it was run: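 HeLa cells stably carrying EGFP interrupted by mutant beta-globin IVS2-654 intron (CMV-driven) were treated with compound for 2 days at 37C; corrected splicing was scored as total peak GFP intensity per well (488 nm excitation, 500-520 nm emission).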

[14] = Confirmation and Secondary Assay for Modulators of Hemoglobin Beta Chain Splicing at IVS2 705 locus (AID 930; active = well fitted curve in the direction sought with a large enough effect; an effect the other way counts as inactive or inconclusive;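 note: HeLa cells stably expressing the EGFP-705 splicing reporter; GFP fluorescence per well restored by corrected splicing of the IVS2-705 intron in EGFP; % of control where 0% means no effect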); conditions: HeLa EGFP-705 splicing reporter, GFP fluorescence, 48 h; series mostly up to 38.3 µM
How it was run: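 HeLa IVS2-705 EGFP reporter cells, 500/well, compound 2 d at 37C; correct splicing yields fluorescent EGFP. Control: 500 nM antisense PNA. Read-out: total peak GFP intensity.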

[15] = target: Ubiquitin carboxyl-terminal hydrolase 1 (Homo sapiens) (UniProt O94782); assay: Inhibitors of USP1/UAF1: Pilot qHTS (AID 504865; active = well fitted curve in the direction sought with a large enough effect; an effect the other way counts as inactive or inconclusive;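 note: rhodamine fluorescence freed from ubiquitin-rhodamine substrate followed over time; top concentration of the series differs between compounds; % is set by controls: 0 for no effect and ±100 for the full control effect; nearly all actives have a fitted effect of over 35% in size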); conditions: purified USP1/UAF1, Ub-rhodamine cleavage fluorescence; series mostly up to 54.9 µM
How it was run: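 USP1/UAF1 complex at 1 nM preincubated 15 min at room temperature with compound, then Ub-Rho substrate added at 150 nM final. Fluorescence (480/540 nm) read kinetically in 50 mM HEPES pH 7.8, 0.5 mM EDTA, 1 mM TCEP, 0.1 mg/ml BSA, 0.01% Tween-20.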

[16] = qHTS Assay for Identification of Small Molecule Agonists for Hypoxia Response Element Signaling Pathway (AID 914; active = well fitted activation curve with a large enough effect in the signal ratio, with a control signal flat, not every such curve was filed as active; the % refers to the signal ratio; note: % of control where 0% means no effect); conditions: ME-180 (cervical carcinoma) HRE-bla reporter, beta-lactamase ratio, CoCl2, 17 h; activation: stronger effect = higher value
How it was run: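 HRE-bla ME-180 assay for agonist-like enhancement of an EC50 CoCl2 stimulus: 17 h at 37 degrees Celsius, CCF4 for 2.5 h, ratiometric 460/530 nm signal converted to %Activity and fitted to AC50.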

[17] = measured here: cell count channel max response
[18] = measured here: lipid channel max response

Sequence of 3',5'-cyclic-AMP phosphodiesterase 4B (Homo sapiens) (Q07343 whole entry, looked up): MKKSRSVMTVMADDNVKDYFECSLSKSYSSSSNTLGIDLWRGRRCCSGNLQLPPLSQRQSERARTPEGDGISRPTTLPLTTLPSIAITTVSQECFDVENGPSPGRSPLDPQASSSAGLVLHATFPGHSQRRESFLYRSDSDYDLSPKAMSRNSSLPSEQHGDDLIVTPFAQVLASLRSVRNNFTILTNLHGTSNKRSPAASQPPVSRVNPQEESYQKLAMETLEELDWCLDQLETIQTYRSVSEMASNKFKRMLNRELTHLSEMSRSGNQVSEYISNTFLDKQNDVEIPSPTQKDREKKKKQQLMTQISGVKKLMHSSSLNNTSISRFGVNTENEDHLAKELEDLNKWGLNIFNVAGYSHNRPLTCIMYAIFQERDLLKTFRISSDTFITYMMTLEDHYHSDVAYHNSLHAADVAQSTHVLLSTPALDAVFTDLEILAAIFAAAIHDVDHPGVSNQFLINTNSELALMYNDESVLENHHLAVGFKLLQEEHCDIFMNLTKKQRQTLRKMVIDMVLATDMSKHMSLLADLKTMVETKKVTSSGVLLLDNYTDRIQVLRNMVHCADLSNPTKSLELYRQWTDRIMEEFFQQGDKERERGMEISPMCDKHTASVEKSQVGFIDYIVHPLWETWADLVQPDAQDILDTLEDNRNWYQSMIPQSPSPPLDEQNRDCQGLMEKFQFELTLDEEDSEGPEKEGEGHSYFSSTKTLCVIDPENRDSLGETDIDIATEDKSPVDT
Sequence of Cytochrome P450 3A4 (Homo sapiens) (P08684 whole entry, looked up): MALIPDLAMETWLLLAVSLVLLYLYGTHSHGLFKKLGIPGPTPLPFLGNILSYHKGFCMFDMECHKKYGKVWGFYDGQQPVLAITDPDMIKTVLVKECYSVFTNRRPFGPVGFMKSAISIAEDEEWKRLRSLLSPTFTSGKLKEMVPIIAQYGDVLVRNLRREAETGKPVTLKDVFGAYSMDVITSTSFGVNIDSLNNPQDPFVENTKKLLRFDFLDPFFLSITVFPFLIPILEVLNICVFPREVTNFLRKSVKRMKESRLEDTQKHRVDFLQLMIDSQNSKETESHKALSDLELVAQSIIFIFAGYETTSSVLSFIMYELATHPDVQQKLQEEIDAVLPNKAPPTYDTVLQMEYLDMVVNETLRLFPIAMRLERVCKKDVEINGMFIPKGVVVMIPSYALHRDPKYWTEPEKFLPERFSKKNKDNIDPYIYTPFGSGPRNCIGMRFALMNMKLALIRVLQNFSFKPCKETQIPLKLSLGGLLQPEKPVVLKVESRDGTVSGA
Sequence of Lysosomal acid glucosylceramidase (Homo sapiens) (P04062 whole entry, looked up): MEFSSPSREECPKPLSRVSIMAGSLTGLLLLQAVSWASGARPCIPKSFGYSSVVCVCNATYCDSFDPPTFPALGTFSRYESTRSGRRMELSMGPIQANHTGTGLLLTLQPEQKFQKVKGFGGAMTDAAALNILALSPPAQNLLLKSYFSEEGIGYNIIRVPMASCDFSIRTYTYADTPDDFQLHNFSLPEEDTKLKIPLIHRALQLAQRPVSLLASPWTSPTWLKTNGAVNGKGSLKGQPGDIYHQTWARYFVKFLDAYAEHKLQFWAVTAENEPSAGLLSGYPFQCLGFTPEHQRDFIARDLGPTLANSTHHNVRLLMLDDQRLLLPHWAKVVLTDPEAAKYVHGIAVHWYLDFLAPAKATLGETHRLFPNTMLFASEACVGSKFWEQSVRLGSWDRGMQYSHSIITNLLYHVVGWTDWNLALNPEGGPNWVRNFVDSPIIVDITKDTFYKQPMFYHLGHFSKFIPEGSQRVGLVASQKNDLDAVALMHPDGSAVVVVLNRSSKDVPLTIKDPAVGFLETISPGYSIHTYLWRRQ
Sequence of Glucocorticoid receptor (Homo sapiens) (P04150 whole entry, looked up, the tested form may be a part): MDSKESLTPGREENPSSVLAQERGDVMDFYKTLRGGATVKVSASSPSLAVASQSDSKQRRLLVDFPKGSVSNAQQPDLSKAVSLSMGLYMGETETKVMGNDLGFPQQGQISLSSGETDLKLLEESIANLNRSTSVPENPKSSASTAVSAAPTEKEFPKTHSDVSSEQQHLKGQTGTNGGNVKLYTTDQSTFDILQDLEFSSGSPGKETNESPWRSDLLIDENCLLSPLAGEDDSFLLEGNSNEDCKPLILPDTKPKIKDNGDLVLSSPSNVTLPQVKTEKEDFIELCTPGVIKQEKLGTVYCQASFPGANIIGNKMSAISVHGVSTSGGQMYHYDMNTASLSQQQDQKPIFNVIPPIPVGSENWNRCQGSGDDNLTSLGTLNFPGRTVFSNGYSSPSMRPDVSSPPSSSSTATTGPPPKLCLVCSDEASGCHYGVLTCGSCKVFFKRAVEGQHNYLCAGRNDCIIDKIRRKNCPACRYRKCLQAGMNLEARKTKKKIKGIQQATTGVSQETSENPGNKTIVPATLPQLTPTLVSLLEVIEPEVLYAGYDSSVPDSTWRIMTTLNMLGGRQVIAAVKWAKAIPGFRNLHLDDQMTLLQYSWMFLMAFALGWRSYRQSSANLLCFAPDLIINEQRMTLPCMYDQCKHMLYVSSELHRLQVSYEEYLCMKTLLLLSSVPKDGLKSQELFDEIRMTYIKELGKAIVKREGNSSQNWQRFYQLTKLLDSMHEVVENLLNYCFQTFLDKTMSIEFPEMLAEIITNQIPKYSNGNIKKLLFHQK
Sequence of Ubiquitin carboxyl-terminal hydrolase 1 (Homo sapiens) (O94782 whole entry, looked up): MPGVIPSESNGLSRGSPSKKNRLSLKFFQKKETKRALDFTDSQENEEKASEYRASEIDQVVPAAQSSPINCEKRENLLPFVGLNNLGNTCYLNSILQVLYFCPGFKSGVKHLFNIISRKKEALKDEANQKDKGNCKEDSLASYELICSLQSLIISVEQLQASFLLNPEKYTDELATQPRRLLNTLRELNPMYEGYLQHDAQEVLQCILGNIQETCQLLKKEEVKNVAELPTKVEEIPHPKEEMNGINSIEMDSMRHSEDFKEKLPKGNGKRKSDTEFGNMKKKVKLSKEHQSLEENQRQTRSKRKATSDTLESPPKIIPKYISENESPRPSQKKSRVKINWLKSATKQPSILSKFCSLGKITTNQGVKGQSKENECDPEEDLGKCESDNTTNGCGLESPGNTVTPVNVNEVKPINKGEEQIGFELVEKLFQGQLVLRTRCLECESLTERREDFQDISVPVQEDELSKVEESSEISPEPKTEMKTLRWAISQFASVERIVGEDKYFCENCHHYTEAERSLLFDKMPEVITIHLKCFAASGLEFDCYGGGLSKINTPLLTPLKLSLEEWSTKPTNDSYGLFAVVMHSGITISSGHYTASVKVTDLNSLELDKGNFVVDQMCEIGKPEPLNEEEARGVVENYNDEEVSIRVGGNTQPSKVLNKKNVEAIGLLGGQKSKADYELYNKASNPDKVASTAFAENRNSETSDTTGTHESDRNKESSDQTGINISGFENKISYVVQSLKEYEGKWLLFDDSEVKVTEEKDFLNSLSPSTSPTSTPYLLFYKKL

| Structure (SMILES) | Potency [1] | activity change, negative = inhibition [2] | activity change, negative = inhibition [3] | activity, negative = inhibition [4] | Potency [5] | Potency [6] | Potency [7] | activity change, negative = inhibition [8] | max response [8, 17] [%] | max response [8, 18] [%] | outcome [9] | Potency [10] | Potency [11] | Potency [12] | Potency [13] | outcome [14] | Potency [15] | activation [16] |
| --- | --- | --- | --- | --- | --- | --- | --- | --- | --- | --- | --- | --- | --- | --- | --- | --- | --- | --- |
| COc1ccc(C(=O)N2CCC[C@@]3(CCN(c4ncccn4)C3)C2)cc1 | > 11.4 µM (inactive) | -20.4% (inactive) | 4.77% (inactive) | 1.38% (inactive) | > 46 µM (inactive) | inactive | inactive | 4.06% (inactive) | 3.46 | 12.1 | inactive |  |  |  |  |  |  |  |
| COc1ccc(NC(=O)N2CCCC3(CCN(C(=O)c4ccncc4)CC3)C2)cc1 | > 11.4 µM (inactive) | -8.03% (inactive) | -13.4% (inactive) | -2.92% (inactive) | > 46 µM (inactive) | inactive | inactive | 4.52% (inactive) | 10.2 | 18.3 | inactive |  |  |  |  |  |  |  |
| COc1ccc(C(=O)N2CCC[C@@]3(CCN(Cc4ccncc4)C3)C2)cc1 | > 11.4 µM (inactive) | -9.73% (inactive) | 4.96% (inactive) | 2.52% (inactive) | > 46 µM (inactive) | inactive | inactive | 5.81% (inactive) | 16.4 | 25.6 | inactive |  |  |  |  |  |  |  |
| O=C(c1cccc(F)c1)N1CCC2(CC1)CN(c1ncccn1)C2 | > 11.4 µM (inactive) | 1.82% (inactive) | -6.5% (inactive) | -6.7% (inactive) | > 46 µM (inactive) | inactive | inactive | 1.3% (inactive) | 1.53 | 3.53 | inactive | inactive | 25.1 µM (active) |  |  |  |  |  |
| O=C(Nc1ccccc1)N1CC[C@@]2(CCCN(C(=O)c3ccncc3)C2)C1 | > 11.4 µM (inactive) | -15.8% (inactive) | -4.67% (inactive) | -5.93% (inactive) | > 46 µM (inactive) | inactive | inactive | 1.5% (inactive) | 13.8 | 15.1 | inactive |  | inactive |  |  |  |  |  |
| Cc1cccc(CNc2cc(-c3cccnc3)ncn2)c1 | > 11.4 µM (inactive) | -15.4% (inactive) | -0.57% (inactive) |  | > 46 µM (inactive) | inactive | inactive | -14.1% (inactive) | -10.4 | -22.1 | inactive |  |  | > 46 µM (inactive) | inactive | inactive | inactive |  |
| COc1ccc(NC(=O)N2CCCC3(CCN(C(C)=O)CC3)C2)cc1 | > 11.4 µM (inactive) | -2.44% (inactive) | 11.5% (inactive) | -0.377% (inactive) | > 46 µM (inactive) | inactive | inactive | 5.88% (inactive) | 10.9 | 18.6 | inactive |  |  |  |  |  |  | -9.1% (inactive) |
| CS(=O)(=O)N1CCC2(CCCN(c3cccc(-c4ccccc4)c3)C2)CC1 | > 11.4 µM (inactive) | -13.4% (inactive) | 0.269% (inactive) | -0.955% (inactive) | > 46 µM (inactive) | inactive | inactive | -12% (inactive) | 12.1 | -3.01 | inactive |  |  |  |  |  |  | -18.3% (inactive) |
| O=C(c1cnccn1)N1CCC[C@@]2(CCN(Cc3ccccc3)C2)C1 | > 11.4 µM (inactive) | 5.08% (inactive) | 6.26% (inactive) | 1.17% (inactive) | > 46 µM (inactive) | inactive | inactive | 1.97% (inactive) | 8.78 | 13.2 | inactive |  |  |  |  |  |  |  |
| COc1ccccc1CN1CC2(CCN(C(=O)c3cc(C(F)(F)F)cc(C(F)(F)F)c3)CC2)C1 | > 11.4 µM (inactive) | 1.43% (inactive) |  | 3.93% (inactive) | > 46 µM (inactive) | inactive |  | -1.27% (inactive) | 11.2 | 10.9 | inactive |  |  |  |  |  |  |  |
| Cn1cccc1C(=O)N1CCC2(CC1)CCN(c1ccncc1)CC2 | > 11.4 µM (inactive) | -0.611% (inactive) |  | 6.85% (inactive) | > 46 µM (inactive) | inactive | inactive | 1.02% (inactive) | -0.0216 | 2.95 | inactive |  |  |  |  |  |  |  |
| N#Cc1cccc(NC(=O)N2CC3(CCN(C(=O)c4ccco4)CC3)C2)c1 | > 11.4 µM (inactive) | -10.9% (inactive) |  | 19.7% (inactive) | > 46 µM (inactive) | inactive | inactive | 4.67% (inactive) | 3.49 | 11.7 | inactive |  |  |  |  |  |  |  |
